In PubChem BioAssay (Tox21):
Where “and” joins values, the source holds several entries; their conditions need not be identical. Identical values can stand only once. Unmarked numbers belong to inactive results. Records with an inconclusive call do not appear. A call without a number means that no potency is given here. Calls of active or inactive are those of the source. Unless noted, calls come from the whole dose curve; as a rule, active = well fitted curve in the direction sought with a large enough effect in the repeat runs; inconclusive = weak or mixed curves; inactive = no such curve, though single readings can be large; an effect the other way counts as inactive or inconclusive.

Experiments:
[1] = qHTS assay for small molecule agonists of the p53 signaling pathway (AID 651631; calls by dose curve; note: nearly all actives have a fitted effect of over 15% in size; note: potency is the fitted concentration of half-maximal effect)
Method in brief: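 Readout was fluorescence from the LiveBLAzer FRET substrate, applied for 2 h at room temperature after 16 h compound exposure at 37 °C. Cells were the p53RE-bla HCT-116 line, with beta-lactamase driven by p53 response elements.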

[2] = qHTS assay for small molecules that induce genotoxicity in human embryonic kidney cells expressing luciferase-tagged ATAD5 (AID 651632); note: nearly all actives have a fitted effect of over 15% in size
Method in brief: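 Luminescent reporter readout, HEK293T ATAD5-luc line: 16 hr drug exposure (37C, 5% CO2) followed by Amplite, 30 min RT.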

[3] = qHTS assay for small molecule agonists of the p53 signaling pathway - cell viability (AID 651633; calls by dose curve; note: nearly all actives have a fitted effect of over 30% in size)
Method in brief: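 p53RE-bla cells, seeded at 4,000 per well and rested 5 h at 37 C/5% CO2, received compounds in DMSO for 16 h at 37 C. CellTiter-Glo was then added, and luminescence was read after 30 min at room temperature to gauge cytotoxicity.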

[4] = qHTS assay for small molecules that induce genotoxicity in human embryonic kidney cells expressing luciferase-tagged ATAD5 - cell viability (AID 651634; calls by dose curve; note: nearly all actives have a fitted effect of over 25% in size)
Method in brief: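 Viability read: CellTiter-Fluor fluorescence, 30 min at 37C. Cells: HEK293T, luciferase-tagged ATAD5. Exposure: 15.5 hr, 37C, 5% CO2, compound or DMSO vehicle.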

[5] = qHTS assay for small molecule disruptors of the mitochondrial membrane potential - cell viability (AID 720634; calls by dose curve;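 note: human HepG2 liver cancer cells; nearly all actives have a fitted effect of over 20% in size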)
Method in brief: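 HepG2, 1 hr compound, 37 C. ATP luminescence via CellTiter-Glo, 30 min RT, same well as m-MPI.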

[6] = qHTS assay to test for compound auto fluorescence at 590 nm (red) in HepG2 cells (AID 720674)
Method in brief: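 Rose Bengal sodium served as the red fluorophore standard. HepG2 monolayers (overnight attachment, MEM with 10% FBS) were exposed to test compounds for 1 hr at 37 C and read at Ex 540/Em 590 nm.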

[7] = qHTS assay to test for compound auto fluorescence at 535 nm (green) in HepG2 cells (AID 720675)
[8] = qHTS assay to test for compound auto fluorescence at 460 nm (blue) in HEK293 cells (AID 720678)
Method in brief: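 Intrinsic compound fluorescence is recorded in live HEK293 cultures after overnight incubation at 37C, 5% CO2, using excitation 405 nm and emission 460 nm. Values are referenced to triamterene.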

[9] = qHTS assay to test for compound auto fluorescence at 590 nm (red) in HEK293 cells (AID 720679)
Method in brief: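 Red autofluorescence, HEK293 cells: 2,000 cells/well; attach 4-5 hr 37C; add 23 nL cpd or DMSO; incubate o/n 37C 5% CO2; read Ex540/Em590; Rose Bengal sodium reference.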

[10] = qHTS assay to test for compound auto fluorescence at 535 nm (green) in HEK293 cells (AID 720680)
[11] = qHTS assay to test for compound auto fluorescence at 460 nm (blue) in HEK293 cell free culture (AID 720681)
Method in brief: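 Test compounds were pinned into cell-free culture medium (DMEM with 10% FBS) and fluorescence was read directly at Ex/Em 405/460 nm. Signals were expressed as fluorescence equivalents of triamterene, with DMSO vehicle as control.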

[12] = qHTS assay to test for compound auto fluorescence at 535 nm (green) in HEK293 cell free culture (AID 720682)
Method in brief: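 Compounds were pin-transferred into cell-free DMEM with 10% FBS, and green fluorescence was read at excitation 485 nm and emission 535 nm. Intensities were expressed as fluorescein-equivalent values.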

[13] = qHTS assay to test for compound auto fluorescence at 590 nm (red) in HEK293 cell free culture (AID 720683)
Method in brief: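 Tox21 10K library compounds were pinned into cell-free DMEM with 10% FBS and fluorescence was read at excitation 540 nm. Activity is expressed as Rose Bengal sodium equivalency.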

[14] = qHTS assay to test for compound auto fluorescence at 590 nm (red) in HepG2 cell free culture (AID 720684)
Method in brief: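 Measured in medium alone (MEM containing 10% FBS) following pintool addition of compound; emission at 590 nm with 540 nm excitation, referenced to Rose Bengal sodium.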

[15] = qHTS assay to test for compound auto fluorescence at 460 nm (blue) in HepG2 cell free culture (AID 720685)
Method in brief: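 Compound (23 nL) or DMSO pinned into cell-free MEM with 10% FBS; blue fluorescence read at 405/460 nm excitation/emission, expressed as auto-fluorescence equivalency to triamterene.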

[16] = qHTS assay to test for compound auto fluorescence at 535 nm (green) in HepG2 cell free culture (AID 720686)
[17] = qHTS assay to test for compound auto fluorescence at 460 nm (blue) in HepG2 cells (AID 720687)
Method in brief: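 Cells (2,000/well in MEM with 10% FBS) attached overnight at 37 C, then were exposed to compound or DMSO for 1 hr at 37 C, 5% CO2. Fluorescence read at Ex/Em 405/460 nm, expressed as triamterene-equivalent signal.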

[18] = target: Glucocorticoid receptor (Homo sapiens) (UniProt P04150); assay: qHTS assay to identify small molecule agonists of the glucocorticoid receptor (GR) signaling pathway (AID 720691; active = well fitted activation curve with a large enough effect in the signal ratio in the repeat runs, not every such curve was filed as active; the % refers to the signal ratio); settings: GR-bla HeLa, beta-lactamase reporter ratio, 18 h; activation: at 62.4 µM (top of the series) unless noted
Glucocorticoid receptor (Homo sapiens), sequence (P04150 whole entry, looked up): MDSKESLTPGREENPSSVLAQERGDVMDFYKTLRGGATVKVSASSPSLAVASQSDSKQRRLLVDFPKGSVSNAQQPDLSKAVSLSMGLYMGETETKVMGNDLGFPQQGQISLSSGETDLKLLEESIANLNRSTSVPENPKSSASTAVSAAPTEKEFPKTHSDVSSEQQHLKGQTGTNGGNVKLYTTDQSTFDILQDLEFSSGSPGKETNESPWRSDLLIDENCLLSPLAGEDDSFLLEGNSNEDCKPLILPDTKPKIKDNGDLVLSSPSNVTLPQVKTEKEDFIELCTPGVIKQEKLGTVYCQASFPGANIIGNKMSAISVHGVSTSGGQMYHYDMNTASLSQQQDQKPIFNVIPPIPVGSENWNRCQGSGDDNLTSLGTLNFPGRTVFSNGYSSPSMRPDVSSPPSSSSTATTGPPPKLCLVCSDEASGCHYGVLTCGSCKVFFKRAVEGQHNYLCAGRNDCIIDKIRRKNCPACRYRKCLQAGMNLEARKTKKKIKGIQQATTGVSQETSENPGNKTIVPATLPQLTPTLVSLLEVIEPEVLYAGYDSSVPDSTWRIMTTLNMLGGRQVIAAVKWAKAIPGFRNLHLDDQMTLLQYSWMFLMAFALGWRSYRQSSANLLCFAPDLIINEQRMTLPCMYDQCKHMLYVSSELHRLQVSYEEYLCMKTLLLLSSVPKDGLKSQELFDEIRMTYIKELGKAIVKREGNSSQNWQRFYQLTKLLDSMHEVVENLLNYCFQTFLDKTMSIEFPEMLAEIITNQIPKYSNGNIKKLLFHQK
Method in brief: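 qHTS in GR-bla HeLa cells: 4 h settling at 37 C/5% CO2, 18 h compound incubation at 37 C, 2 h LiveBLAzer B/G FRET substrate at room temperature, fluorescence intensity measured.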

[19] = target: Glucocorticoid receptor (Homo sapiens) (UniProt P04150); assay: qHTS assay to identify small molecule antagonists of the glucocorticoid receptor (GR) signaling pathway (AID 720692; active = well fitted inhibition curve with a large enough effect in the signal ratio in the repeat runs, not every such curve was filed as active; the % refers to the signal ratio)
Method in brief: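 Inhibition of glucocorticoid signalling is measured in HeLa cells with a GRE-controlled beta-lactamase reporter; cells are co-treated with compound and 5 nM dexamethasone (final) for 18 h before FRET substrate readout.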

[20] = qHTS assay for small molecule disruptors of the mitochondrial membrane potential (AID 720635)
Method in brief: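 HepG2 cells (2,000/well) attached overnight at 37C, then took compound for 1 hr at 37C, 5% CO2. Mito-MPS dye was added for 30 min; fluorescence was read at 490/535 nm (monomers) and 540/590 nm (aggregates).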

SMILES | Potency [1] | Potency [2] | Potency [3] | Potency [4] | Potency [5] | Potency [6] | Potency [7] | outcome [8] | Potency [9] | outcome [10] | outcome [11] | outcome [12] | Potency [13] | Potency [14] | outcome [15] | Potency [16] | outcome [17] | Potency [18] | Potency [19] | Potency [20]
COC(C)OC | inactive | inactive | inactive | inactive | inactive | inactive | inactive | inactive | inactive | inactive | inactive | inactive | inactive | inactive | inactive | inactive | inactive | inactive | inactive | 
N=c1ccn2c(n1)O[C@H]1[C@H](O)[C@@H](CO)O[C@H]12 | 1.5 µM (active) and 1.72 µM (active) | inactive | inactive | inactive | inactive | inactive | inactive | inactive |  | inactive | inactive | inactive | inactive | inactive | inactive | inactive | inactive |  | inactive | 
O=C(NCCO[N+](=O)[O-])c1cccnc1 | inactive | inactive | inactive | inactive | inactive | inactive | inactive | inactive | inactive |  | inactive | inactive | inactive | inactive | inactive | inactive | inactive | inactive |  | inactive
CCCCC(CC)COC(=O)COc1ccc(Cl)cc1Cl (stereo not given) | inactive | inactive | inactive | inactive | inactive | inactive | inactive | inactive |  | inactive | inactive | inactive |  | inactive | inactive | inactive | inactive | inactive | inactive | inactive
CCCCCCCCO[C@@H]1O[C@H](CO)[C@@H](O)[C@H](O)[C@H]1O | inactive | inactive | inactive | inactive | inactive | inactive | inactive | inactive | inactive | inactive | inactive | inactive | inactive | inactive | inactive | inactive | inactive | inactive | inactive | 
COC(C)(C)CCO | inactive | inactive | inactive | inactive | inactive | inactive | inactive | inactive | inactive | inactive | inactive |  | inactive | inactive | inactive | inactive | inactive | inactive |  | 
Nc1ccc(S(=O)(=O)Nc2ccccc2)cc1 | inactive | inactive | inactive | inactive | inactive |  | inactive | inactive | inactive | inactive | inactive | inactive |  | inactive | inactive | inactive | inactive |  |  | inactive
COS(=O)(=O)C(F)(F)F | inactive | inactive | inactive | inactive | inactive | inactive | inactive | inactive | inactive | inactive | inactive | inactive |  | inactive | inactive | inactive |  | inactive | inactive | 
C#C[C@]1(O)CC[C@H]2[C@@H]3CCc4cc(OC5CCCC5)ccc4[C@H]3CC[C@@]21C | inactive | inactive | inactive | inactive | inactive | inactive | inactive | inactive | inactive |  | inactive | inactive | inactive | inactive | inactive | inactive | inactive |  |  | 
CC(COCCO)OCCO (stereo not given) | inactive | inactive | inactive | inactive | inactive | inactive | inactive | inactive |  | inactive | inactive | inactive |  | inactive | inactive | inactive | inactive |  |  | 
Nc1c(CC(=O)O)cccc1C(=O)c1ccc(Br)cc1 | inactive | inactive | inactive | inactive | inactive |  | inactive | inactive | inactive | inactive | inactive | inactive | inactive | inactive | inactive | inactive | inactive |  |  | 
CC(=O)[O][Al][O]C(C)=O | inactive | inactive | inactive | inactive | inactive | inactive | inactive | inactive | inactive | inactive | inactive | inactive | inactive | inactive | inactive | inactive | inactive |  |  | 
